Compound activity as filed in PubChem BioAssay.
Many of the other results were omitted from the sample, so hits are more common in it than they were.
ERK EGF inh: blocks ERK signaling stimulated by EGF; Potency, µM (series often up to 11.5 µM), without a hit: at the top dose activity change, negative = inhibition, hits mostly inhibitors; hit rate 0.41% among 130,000; AID 1454; HEK293-V1b, EGF-stimulated phospho-ERK AlphaScreen; active = well fitted inhibition curve with a large enough effect;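 note: plate controls were stimulated vehicle wells for no effect and unstimulated vehicle basal for full effect; nearly all actives have a fitted effect of over 55% in size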
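Readout: AlphaScreen signal for phosphorylated ERK in lysed HEK293 cells stably expressing V1b. Stimulus 25 nM EGF, 5 min, following 30 min compound exposure. Data scaled to DMSO basal and full EGF activation.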
* hit, by the source's call; [ ] = dose if it differs, or a comment. Potency is the fitted concentration of half-maximal effect.

SMILES | ERK EGF inh
CC1=NN(c2ccccc2)C(=O)C1=C(C)C | -4.4%
COc1ccc2c(c1)O[C@@H](c1cccc(C(F)(F)F)c1)[C@H](OC(=O)NC1CCCC1)C2=O | 0.3%
CN1[C@@H]2CC(OC(=O)[C@H](CO)c3ccccc3)C[C@@H]1[C@H]1O[C@H]12 (stereo partly drawn) | -8.5%
Cc1cc(N/N=C/c2ccccc2O)nc(-c2ccccc2O)n1 | -1.3%
CCOC1=NN(c2ccccc2)C(=O)/C1=C\N(C)C | -2.5%
CC(=O)N1C2(C=CC1(C)C(=O)NCc1cc(F)cc(C(F)(F)F)c1)CCCCC2 (stereo not drawn) | 2.5%
COc1ccccc1CN1CCCC2(CCNCC2)C1 | 6.3%
OCCCNc1ncnc2sc(-c3ccccc3)cc12 | 5.9%
COC(=O)[C@@H](NC(=O)O[C@@H]1C(=O)c2cc(OC)ccc2O[C@H]1c1ccc(OC)c(Br)c1)C(C)C | -6.2%
COc1ccc(Nc2c(C)cccc2C)cc1 | 4.7%
COCCCN1C(=O)CS/C1=N\S(=O)(=O)c1ccccc1 | -3.5%[57.5 µM]
C=CCC(C)(Nc1ccccc1)C(=O)OCC (stereo not drawn) | -10.5%
Cc1onc(-c2ccccc2)c1C(=O)N/N=C/C=C/c1ccccc1 | 17.8µM*
Cc1ccc(NC(=O)c2ccc(OCC3CCCO3)cc2)cc1 (stereo not drawn) | 1.6%
Cc1cccc(Nc2ncnc3nc[nH]c23)c1 | 28.2µM*
Cc1cc(O)c2c(c1O)C(=O)C(O)=C(O)C2=O | -2.6%
C=CCC(C)(O)C(=O)OCC (stereo not drawn) | -7.3%
COCCNC(=O)c1cnn2c(C(F)F)cc(-c3ccc(C)cc3)nc12 | -12.4%
CN(C)c1cccc2c1C(=O)c1ccccc1C2=O | 12.6µM*
CCN(CC)C(=O)CN1C(=O)c2cccc3cccc(c23)C1=O | -4.8%
CSCc1ccc(C(=O)NCc2ccc(F)cc2)cc1 | 1.3%
COc1ccc(-c2cc(C(F)F)n3ncc(C(=O)Nc4cc(C)on4)c3n2)cc1 | 28.2µM*
O=C(COc1ccc(Cl)cc1Cl)N1CCN(c2ccccn2)CC1 | -8.3%
CCC(=O)Nc1ccc(Nc2nc(C)c([N+](=O)[O-])c(Nc3ccc(NC(=O)CC)cc3)n2)cc1 | -1.5%
CCOc1ccccc1C(=O)NCCC(=O)O | -15.9%[57.5 µM]
SMILES | ERK EGF inh
O=C(Nc1ccc2cn[nH]c2c1)c1c(Cl)cccc1Cl | -8.8%
Cc1cccc(-c2nc3sc(C)cc3c(=O)o2)c1 | 7.2%
Cc1cnc(CNc2nc(-c3ccc(C(=O)N(C)C)cc3)nc3ccccc23)cn1 | 11.7%
O=C(O)COc1ccc(/C=N/Nc2nc(Nc3ccccc3)nc(N3CCCCC3)n2)cc1 | -7.0%
Cc1ccc2c(c1)CC[C@H]1CC(=O)CC[C@@]21C | 0.7%
CC(=O)N1CCC2(CCCN(C(c3ccccc3)c3ccccc3)C2)CC1 | 5.7%
O=C(c1ccncc1)N1CCC2(CC1)CN(c1ccccc1)C2 | 2.8%
C[N+]1(C)C[C@@H](O)C[C@@H]1C(=O)[O-] | -7.3%[25.7 µM]
CCc1cc[n+](C2=C([O-])c3ccccc3C(=O)/C2=N\S(=O)(=O)c2cccs2)cc1 | 9.5%
CC(CCC#N)[N+](=O)[O-] (stereo not drawn) | -2.1%
Nc1cc(C(=O)O)c(N)c2c1C(=O)c1ccccc1C2=O | 28.2µM*
C1=C(CN2CCOCC2)COc2c1cccc2OC[C@@H]1CNCCO1 | 9.3%
CN(C(=O)COC(=O)CNC(=O)c1ccccc1Cl)c1ccccc1 | -8.2%
COc1ccc2[nH]c3c(=O)n(CCCN4CCOCC4)cnc3c2c1 | -6.4%[57.5 µM]
COc1cc2ncnc(Nc3cccc(Br)c3)c2cc1OC | 0.1µM*
OC(CNCCc1ccc(C(F)(F)F)cc1)COc1ccc2ccccc2c1 (stereo not drawn) | 35.5µM*
CN1CCC2(CC1)CCN(C(=O)c1cc(C(F)(F)F)cc(C(F)(F)F)c1)CC2 | -6.5%
CC(C)C(NC(=O)C(Cc1ccc(O)cc1)NC(=O)C(NC(=O)C(F)(F)F)C(C)C)C(=O)O (stereo not drawn) | 20.7%
COc1ccc2[nH]c3c(N4CCc5ccccc5C4)ncnc3c2c1 | 31.6µM*
COc1ccc(/C=C/C(=O)OCC(=O)c2c(C)[nH]c3ccccc23)cc1OC | -9.6%
COc1ccc(Nc2ccnc(Nc3ccc(OC)cc3)n2)cc1 | 35.5µM*
